This is a sample that favours compounds with a hit; in the whole collection about 3.3% have one here.
D3 antag – blocks the human D3 dopamine receptor. P35462. max response, negative = inhibition, %. D3R cells, DiscoveRx beta-arrestin luminescence, antagonist mode; hits give low values. 360,000 tested, 2.5% active; in the data active = max response below about -50%; inconclusive = no clear call, values can overlap the other calls; also: % is scaled to controls: 0 for no effect and ±100 for the full control effect
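Cells expressing the human receptor were seeded at 1500 cells/well, incubated overnight at 37 degrees C in 5% CO2, then exposed to library compounds with dopamine controls for 90 minutes at 37 degrees C before luminescent detection.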
DRD3 agonist – activates the human D3 dopamine receptor | 410,000 tested, 0.58% active | D3R DiscoveRx beta-arrestin cells, luminescence, 90 min | AID 652048 | max activation, %; in the data active = max activation above about 30%; also: 0% is about no effect
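Agonist mode: compounds and dopamine controls were applied to plated cells for 90 min at 37 degrees C after an overnight attachment at 1500 cells/well. Luminescent read-out followed 30 - 60 minutes at room temperature with DiscoveRx detection reagent.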
PI4K2A block – PI4K2A (human) kinase inhibition. 420,000 tested, 0.13% active. Q9BTU6. activity change, negative = inhibition, % at 76.9 µM. AID 1346378. purified PI4K2A, ADP-Glo luminescence, 1 h; hits give low values; in the data active = activity change below about -50%; inconclusive = mostly about -30% to -49%;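 also: -100% = wells without enzyme as full effect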
Target sequence (Q9BTU6 whole entry, looked up): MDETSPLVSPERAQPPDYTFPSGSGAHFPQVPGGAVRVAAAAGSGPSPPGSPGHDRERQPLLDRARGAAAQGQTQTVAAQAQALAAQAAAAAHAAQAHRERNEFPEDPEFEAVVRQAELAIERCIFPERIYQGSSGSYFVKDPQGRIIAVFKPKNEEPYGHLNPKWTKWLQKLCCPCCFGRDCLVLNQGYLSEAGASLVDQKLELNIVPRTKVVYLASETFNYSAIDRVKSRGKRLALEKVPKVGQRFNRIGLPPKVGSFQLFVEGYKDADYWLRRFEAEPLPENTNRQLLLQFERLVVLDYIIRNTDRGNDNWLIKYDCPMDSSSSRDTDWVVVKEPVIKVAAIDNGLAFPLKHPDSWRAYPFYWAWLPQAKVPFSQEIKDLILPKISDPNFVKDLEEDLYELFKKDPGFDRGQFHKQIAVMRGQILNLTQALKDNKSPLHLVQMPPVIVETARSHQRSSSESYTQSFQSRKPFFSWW
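ADP-Glo luminescence measured ADP generated by PI4K2A enzyme (4 ug/mL before mixing) with 1.2 mM PI substrate (pre-mix) and 300 microM ATP (pre-mix). Tris pH7.5 buffer with MgCl2, Triton X-100; 1 h reaction at ambient temperature.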
LDHA block – LDHA (human) enzyme inhibition. P00338. purified LDHA, NADH/diaphorase-resazurin fluorescence; hits give low values. activity change, % (values are at about 110 or 230 µM). 480,000 tested, 0.15% active. AID 1347041; in the data active = activity change below about -30%; inconclusive = mostly about -25% to -30%;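 also: plate controls were DMSO wells for no effect and wells without enzyme for full effect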
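Resorufin fluorescence (ex540/em590), read at 0 and 20 min after diaphorase/resazurin addition, reports the NADH left after a 5 min room-temperature reaction of 2 nM human LDH5 with 0.06 mM NADH and 0.2 mM pyruvate.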
PI5P4Ka inh – PI5P4K alpha (human) kinase inhibition; AID 652105; max response, %; 330,000 tested, 1.2% active; PI5P4Kalpha enzyme, ADP-Glo luminescence, 60 min; hits give low values; active = max response of -50% or lower; inconclusive = between -30% and -50%; inactive = -30% or higher; also: value at the top dose of about 77 µM; % is scaled to controls: 0 for no effect and ±100 for the full control effect
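Controls without substrate or without enzyme flank wells where PI5P4Kalpha converts substrate using 5 microM ATP (final). Incubation lasts 60 minutes at room temperature; ADP formed is read by ADP-Glo luminescence.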
An asterisk follows results filed as active.

`O=C(O)c1ccc(S(=O)(=O)/N=C2\C=C(Nc3ccccc3F)C(=O)c3ccccc32)cc1` gave D3 antag -106.5*, DRD3 agonist -28.3, PI4K2A block inconclusive, LDHA block 49.8 and PI5P4Ka inh inconclusive.
C#CCN1CC(N(C)CCOC(=O)CCCc2ccccc2)CS1(=O)=O (configuration not stated) was read as PI4K2A block -6.6.
N#Cc1ccc(/C=N/Nc2ccc(F)cc2)cc1 was read as LDHA block 7.1.
CCc1nnc(NS(=O)(=O)c2ccc(NC(=O)c3cccc(Cl)c3)cc2)s1 was read as D3 antag -68.3*, DRD3 agonist -18.0, PI4K2A block 5.2, LDHA block -0.6 and PI5P4Ka inh -6.1.
`COc1ccc(C(CNC(=O)c2oc3ccc(OC)cc3c2C)N2CCCC2)cc1` (configuration not stated) gave D3 antag -18.9, DRD3 agonist -28.0, PI4K2A block 2.4, LDHA block -0.8 and PI5P4Ka inh 2.4.
For COc1ccc(Cl)cc1-c1nc(-c2ccc(NC(=O)c3ccncc3)cc2)no1 the results were D3 antag 11.2, DRD3 agonist -2.2, PI4K2A block -2.9, LDHA block -4.1 and PI5P4Ka inh -0.8.
For O=c1[nH]c(=O)c2[nH]c(=S)n(-c3ccccc3)c2[nH]1 the results were D3 antag -23.2, DRD3 agonist 15.6, PI4K2A block -8.5, LDHA block 11.9 and PI5P4Ka inh -55.9*.
For S=c1nc(-c2cc(Cl)ccc2Cl)[nH][nH]1 the results were D3 antag -8.6, DRD3 agonist -5.5, PI4K2A block -3.6, LDHA block -7.5 and PI5P4Ka inh -64.2*.
Screening CC(=O)Nc1ncc([N+](=O)[O-])s1 returned DRD3 agonist -11.6 and PI4K2A block 1.3.
For C[C@H](CCCC/C=C/C(=O)O)O[C@@H]1O[C@@H](C)[C@H](O)C[C@H]1O the results were D3 antag 3.2, DRD3 agonist 43.6*, PI4K2A block 1.1, LDHA block -12.1 and PI5P4Ka inh 3.1.
For COc1ccc(N2CCN(C(=O)CN=C3NS(=O)(=O)C(c4ccc(C)cc4)=C3C)CC2)cc1 the results were D3 antag -79.1*, DRD3 agonist -8.3, PI4K2A block 10.9 and LDHA block 1.1.
`Cc1cc(S(=O)(=O)NC[C@H]2O[C@@H](n3ccc(N)nc3=O)[C@H](O)[C@@H]2O)c(C)s1` gave D3 antag -12.8, DRD3 agonist -5.9, PI4K2A block -9.4, LDHA block -30.6* and PI5P4Ka inh -0.3.
Screening O[C@H](COc1ccc(OC(F)(F)F)cc1)CN1CCC(C(O)(c2ccccc2)c2ccccc2)CC1 returned PI4K2A block -1.3.
For CCC(C(=O)Nc1ccc(OC)cc1)n1nc(-c2cc(C)ccc2C)ccc1=O (configuration not stated) the results were LDHA block -6.6.
CCN(C[C@H]1[C@@H](c2ccc(C3=CCCC3)cc2)[C@H](CO)N1Cc1ccccn1)S(=O)(=O)c1ccccc1[N+](=O)[O-] was read as PI4K2A block -7.4.
`CCOC(=O)CCc1c(C(=O)OCC)[nH]c(CC)c1C(=O)OCc1ccccc1` gave D3 antag 26.7, DRD3 agonist 31.4*, PI4K2A block 1.3, LDHA block -0.9 and PI5P4Ka inh -4.0.
For COc1cc(/C=C/C(=O)Oc2ccc3ccc(=O)oc3c2)ccc1OS(=O)(=O)c1ccc(C)cc1 the results were LDHA block 14.7.
CC(CNCC1CCCO1)COc1ccccc1 (configuration not stated) was read as D3 antag -79.4*, DRD3 agonist -18.5, PI4K2A block 15.4, LDHA block -16.1 and PI5P4Ka inh -17.2.
Screening COC(=O)c1c(SCC(=O)Nc2cccc(Cl)c2C)[nH]c2ccccc2c1=O returned DRD3 agonist -11.3, PI4K2A block 7.0 and LDHA block 4.0.
CC1CCN(C(=O)C2CCN(S(=O)(=O)Cc3c(F)cccc3Cl)CC2)CC1 was read as LDHA block 8.0.
`Cc1ccnc(SCc2nc3cc(NC(=O)c4ccccc4Cl)ccc3n2C)n1` gave LDHA block 7.1.
For CCC(Sc1nc2ccncc2[nH]1)C(=O)Nc1cc(C)ccc1C (configuration not stated) the results were DRD3 agonist 9.5, PI4K2A block -0.2 and LDHA block -1.2.
`COc1cc(C=NNc2ccc(S(=O)(=O)Nc3ccccc3C(=O)O)cc2[N+](=O)[O-])ccc1O` gave D3 antag -2.6, DRD3 agonist 2.8, PI4K2A block -2.0, LDHA block -9.2 and PI5P4Ka inh -68.8*.
O=c1[nH]c(CN2CCN(c3ccc(O)cc3)CC2)nc2scc(-c3ccc(Cl)cc3)c12 was read as D3 antag 21.4, DRD3 agonist 98.4*, PI4K2A block 4.5, LDHA block -3.2 and PI5P4Ka inh -3.0.
For CC1=C(/C=C/C(C)=C/C=C/C(C)=C\C(=O)O)C(C)(C)CCC1 the results were D3 antag 10.7, DRD3 agonist 0.2, PI4K2A block -0.3, LDHA block -0.9 and PI5P4Ka inh 0.8.
For Cc1nnc(Sc2cc(NCCO)c([N+](=O)[O-])c3nonc23)s1 the results were D3 antag -60.1*, DRD3 agonist -16.3, PI4K2A block -19.4, LDHA block 2.4 and PI5P4Ka inh -17.9.
Cc1cc(C)c(C)c(OCCNCc2ccccc2)c1 was read as D3 antag -77.4*, DRD3 agonist -11.7, PI4K2A block 3.5, LDHA block -18.8 and PI5P4Ka inh 0.0.
CC(NS(=O)(=O)c1cccs1)c1cccnc1 (configuration not stated) was read as LDHA block 7.6.
For CCn1c(C)c(CS(=O)(=O)c2ccccc2)[nH]c1=O the results were D3 antag -71.0*, DRD3 agonist -12.1, PI4K2A block 4.7, LDHA block -9.0 and PI5P4Ka inh 2.7.
C[C@H]1CCC/C=C/C(=O)c2c(cc(O)c(Cl)c2O)CC(=O)O1 was read as PI4K2A block -27.8.
For CC1CCC2C(=O)N(c3ccc(C(=O)Oc4cccc5cccnc45)cc3)C(=O)C2C1 (configuration not stated) the results were D3 antag -68.5*, DRD3 agonist -29.8, PI4K2A block -11.4, LDHA block 27.3 and PI5P4Ka inh -7.0.
C=CCNCc1c(OCC)ccc2ccccc12 was read as LDHA block -0.4.
Cc1cc(C)c(C(=O)Nc2ccccc2C)c(SCC(=O)NC2CCCC2)n1 was read as LDHA block 9.5.
For Cc1ccc(C2(c3ccc(C)cc3)CC2C(=O)Nc2ccc([N+](=O)[O-])cc2O)cc1 (configuration not stated) the results were D3 antag -65.8*, DRD3 agonist -4.6, PI4K2A block 5.2, LDHA block 6.2 and PI5P4Ka inh -12.0.
